# Bioassay records (PubChem)
# MIN6 prolif – inducers of beta-cell replication in MIN6 cells. MIN6 cells proliferation, ATPlite luminescence, 48 h; cells starved in 0.2% serum; 100% = growth in 10% serum. proliferation, % at 10 µM. 0.29% of 330,000 active. AID 2380;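 active means compounds whose signal lies at least 3.5 SD above the mean of all wells on their plate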;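 further: 0% = DMSO-treated cells in low-serum medium and 100% = 10% serum control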
# ABCB6 inh 2 – human ABCB6 transporter inhibition; Q9NP58; K562-ABCB6 porphyrin accumulation, flow cytometry, 1 h; active compounds read low; fluorescence ratio to DMSO, % at 10 µM; 0.19% of 360,000 active;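 active means fluorescence ratio to DMSO below 75%, the collection mean minus 3 SD; inconclusive means too few cells collected in the well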;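 further: signal is porphyrin accumulated inside mitochondria; 100% equals median channel fluorescence of DMSO control wells; lower ratio means ABCB6 inhibition with less porphyrin fluorescence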
# Myeloid diff MLP – myeloid differentiation induction; AID 624256; calls only at 10 µM; ER-HoxA9 myeloid progenitors, lysozyme-GFP differentiation, flow cytometry; 1% of 360,000 active;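 active means normalized GFP-positive differentiation at or above the plate's own cutoff, the solvent-only control mean plus 3 SD; inconclusive means no clear call, values can overlap the other calls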;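 further: cells exposed to compound for four days before flow analysis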
# Cardio protect – modulators protecting cardiomyocytes from myocardial damage | H9c2 cardiomyocytes, H2O2 injury protection, ATPLite, 2 h | protection from H2O2 cell death, % at 20 µM | 0.63% of 360,000 active | AID 588492;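 active means compounds giving at least 50% protection of heart cells from peroxide-induced death in the single-dose screen, raw or plate-pattern-corrected value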;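 further: 0% = DMSO wells with peroxide and 100% = DMSO wells without peroxide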
# hiPSC survival – enhancers of human iPSC single-cell survival. 0.044% of 360,000 active. survival enhancement, % at 20 µM. hiPSC single-cell survival, ATPlite luminescence; 100% = ROCK inhibitor wells, 0% = DMSO; in the data active means survival enhancement above about 18%;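 further: cells exposed to compounds for 16 hours before the ATP read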
# Numbers without * were called inactive; i = inactive; u = inconclusive; x = no result given; + = active, no number. A selection: hits, their analogues and other compounds. The true share with any hit is near 2.2%.
SMILES,MIN6 prolif,ABCB6 inh 2,Myeloid diff MLP,Cardio protect,hiPSC survival
CCN(CC)C(=O)CSc1nc2sc(C)c(C)c2c(=O)[nH]1,-2,116,i,44,4
COC(=O)c1c(NC(=O)c2ccc(OC(C)C)cc2)sc2c1CC(C)(C)NC2(C)C,-6,102,+,-34,-2
COc1cc(OC)cc(-c2nnc(SCC(=O)N(Cc3ccccc3)C(C)(C)C)o2)c1,-3,99,+,-10,3
O=c1cc(-c2ccccc2)nc2nc(SCc3ccccc3)[nH]n12,-5,80,i,0,31*
Cc1ccccc1CSCC1Nc2ccc(C(=O)NCCc3ccccc3)cc2NC1=O (centres undefined),x,110,+,3,-3
COc1ccc(-c2cc(=O)oc3c(C)c(O)c(CN(C)C)cc23)cc1,6,95,i,70*,-3
CN1C(=O)CSc2ccc(NC(=O)Nc3ccccn3)cc21,1,87,i,59*,0
O=C(CSc1ccc(-c2cccnc2)nn1)N1CCCc2ccccc21,-1,x,x,x,x
Cc1ccc2c(c1)c(C)c(C)n2CC(O)Cn1nc(C)cc1C (centres undefined),-3,118,i,19,-1
CN1C(=O)C(O)(CC(=O)c2ccccc2O)c2cc(Br)ccc21 (centres undefined),-8,100,u,-6,-2
O=C(CSc1ccc2ccccc2c1)Nn1cnnc1,-3,96,i,-2,-4
CCOC(=O)N1CCN(c2nc3ccc(C(=O)c4ccccc4)cc3n3cnnc23)CC1,-2,99,i,10,0
CCOC(=O)c1c(C)[nH]c(C(=O)/C(C#N)=C/c2ccc(OC(F)F)c(OC)c2)c1C,-1,111,+,-1,-2
COc1ccc(-c2nc3c4ccccc4ccn3c2CC2CCCCC2)cc1OC,x,198,+,-2,-2
CCOc1ccc(NC(=O)CSc2nnc(C)n2Cc2ccccc2)cc1,-1,94,i,-8,-2
CCN1/C(=C/c2ccc3cc(C)ccc3[n+]2CC)Sc2cc(C)ccc21,x,i,u,-26,-5
Cc1cc(N2CCCC2)c(F)cc1/C=C\[N+](=O)[O-],x,128,u,-16,-4
CC1(C)C2CCC1(C)C(NCC(O)COc1ccc(C#N)cc1)C2 (centres undefined),-3,93,i,0,-1
CC(=O)NC1(C(=O)O)CCCC1,-2,102,i,2,-1
CNc1nc(Nc2ccc(C)cc2C)c2sccc2n1,x,99,i,-6,-1
CCCCCC(=O)N/N=C(\C)c1ccccn1,-3,99,i,61*,-1
CCN(CC)CCNC(=O)c1ccc(NC(=O)c2ccc(C(=O)c3ccccc3)cc2)cc1,-3,90,i,-10,0
